Laboratory results published in PubChem BioAssay (NCATS).
Inconclusive results are not listed. The source made the active and inactive calls. Unless noted, calls come from the whole dose curve; as a rule, active = well fitted curve in either direction with a large enough effect (not every such curve was filed as active); inconclusive = small, poorly fitted or top-dose-only effect, or another doubt; inactive = flat fitted curve, though single readings scatter.

Columns and labels:
[1] = target: Lysosomal acid glucosylceramidase (Homo sapiens) (UniProt P04062); test: Glucocerebrosidase-p2 (AID 348; in the data active = potency below about 10 µM; note: potency is the fitted concentration of half-maximal effect); settings: purified GBA, blue fluorogenic substrate, 40 min
Chain of Lysosomal acid glucosylceramidase (Homo sapiens) (P04062 whole entry, looked up): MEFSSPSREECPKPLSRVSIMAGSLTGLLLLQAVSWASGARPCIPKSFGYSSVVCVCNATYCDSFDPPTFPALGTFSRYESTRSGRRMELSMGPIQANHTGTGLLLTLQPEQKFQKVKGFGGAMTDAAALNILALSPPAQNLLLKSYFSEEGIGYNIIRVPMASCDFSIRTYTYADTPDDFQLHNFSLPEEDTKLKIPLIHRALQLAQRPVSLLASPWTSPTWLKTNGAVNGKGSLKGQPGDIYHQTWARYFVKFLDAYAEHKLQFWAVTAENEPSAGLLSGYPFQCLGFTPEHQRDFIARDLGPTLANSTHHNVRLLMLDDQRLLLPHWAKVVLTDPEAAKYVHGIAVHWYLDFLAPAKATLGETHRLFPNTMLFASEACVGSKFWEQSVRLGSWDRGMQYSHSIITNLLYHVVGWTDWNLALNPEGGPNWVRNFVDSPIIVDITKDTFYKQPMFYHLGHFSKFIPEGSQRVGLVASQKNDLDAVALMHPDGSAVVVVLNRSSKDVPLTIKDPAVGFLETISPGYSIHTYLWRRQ
Summary of the method: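 Compounds titrated from 0.6 nM upwards against 0.2 nM enzyme in pH 5.9 citric acid/KH2PO4, taurocholate, tween-20; blue fluorogenic substrate 80 uM, 40 min room temperature, stopped and read Ex 365/Em 440 for AC50.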

[2] = AP1 Signaling Pathway (AID 357); settings: ME-180 AP-1-bla reporter, EGF-induced, beta-lactamase ratio, 5 h; at 7.69 µM (top of the series) unless noted;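 note: ME-180 reporter cells stimulated with EGF at its EC50 level; % is set by controls: 0 for no effect and ±100 for the full control effect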
Summary of the method: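 First, ME-180 AP-1-bla cells were cultured overnight at 37 °C in low-serum Opti-MEM. Next, titrated compounds with EC50 EGF were incubated 5 hours. Finally, CCF4 was added for 2.5 hours and the 460/530 nm ratio recorded.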

[3] = NFAT Signaling Pathway (AID 444); settings: Jurkat NFAT-bla M1, carbachol, beta-lactamase ratio, 5 h; at 7.69 µM (top of the series) unless noted;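 note: carbachol stimulus at about its EC50 of 1 µM final; % is set by controls: 0 for no effect and ±100 for the full control effect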
Summary of the method: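 Jurkat cells carrying an NFAT-driven β-lactamase reporter and co-transfected muscarinic M1 receptor were treated with compound plus carbachol (1 uM final, an EC50 level) for 5 h at 37 °C. CCF4 loading followed for 1 h at RT; 460/530 nm ratio gave %activity.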

[4] = Stat Signaling Pathway (AID 446); settings: ME-180 (cervical carcinoma) SIE beta-lactamase reporter, IL-6 stimulated, 5 h; at 7.69 µM (top of the series) unless noted;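 note: ME-180 cervical cancer cells given 40 pM IL-6 alongside compound; SIE-controlled beta-lactamase reporter measured as 460/530 nm FRET emission ratio; % is set by controls: 0 for no effect and ±100 for the full control effect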
Summary of the method: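 IL-6/STAT signaling read in ME-180 cells via an SIE beta-lactamase reporter. Stimulus was 40 pM IL-6 (its AC50) for 5 hrs, so both activation and inhibition register.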

[5] = target: Glucocorticoid receptor (Homo sapiens) (UniProt P04150); test: GR-GFP Redistribution (AID 450;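 active = compounds whose dose series gives a full or clear partial fitted curve of increased nuclear translocation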; note: potency is the fitted concentration of half-maximal effect); settings: U2OS GR-GFP nuclear translocation, laser cytometry, 2 h
Chain of Glucocorticoid receptor (Homo sapiens) (P04150 whole entry, looked up, the tested form may be a part): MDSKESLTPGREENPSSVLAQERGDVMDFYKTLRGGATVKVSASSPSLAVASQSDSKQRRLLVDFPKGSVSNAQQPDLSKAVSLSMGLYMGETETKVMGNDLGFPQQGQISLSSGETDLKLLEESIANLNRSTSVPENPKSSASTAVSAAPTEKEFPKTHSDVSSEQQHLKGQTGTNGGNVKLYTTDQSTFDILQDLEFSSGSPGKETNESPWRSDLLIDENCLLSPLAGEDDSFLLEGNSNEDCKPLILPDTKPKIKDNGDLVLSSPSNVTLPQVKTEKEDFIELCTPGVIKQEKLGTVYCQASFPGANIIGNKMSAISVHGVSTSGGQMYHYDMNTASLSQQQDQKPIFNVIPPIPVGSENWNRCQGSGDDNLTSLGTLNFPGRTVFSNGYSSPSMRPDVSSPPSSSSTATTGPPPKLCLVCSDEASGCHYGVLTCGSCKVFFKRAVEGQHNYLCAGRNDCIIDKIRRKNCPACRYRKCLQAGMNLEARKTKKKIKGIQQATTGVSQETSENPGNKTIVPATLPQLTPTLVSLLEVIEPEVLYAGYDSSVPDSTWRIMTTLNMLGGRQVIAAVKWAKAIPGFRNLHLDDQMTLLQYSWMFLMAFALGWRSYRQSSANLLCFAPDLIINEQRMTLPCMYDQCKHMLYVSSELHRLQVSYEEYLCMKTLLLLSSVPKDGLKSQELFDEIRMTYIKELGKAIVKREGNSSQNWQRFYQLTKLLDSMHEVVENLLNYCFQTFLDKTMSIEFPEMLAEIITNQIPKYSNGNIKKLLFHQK

[6] = target: Mitogen-activated protein kinase 10 (Mus musculus) (UniProt Q61831); test: JNK3 AlphaScreen Assay (AID 530); settings: JNK3 lysate, c-Jun phosphorylation; series mostly up to 57.1 µM;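 note: kinase came from lysate of stimulated human HepG2 cells; signal reports phosphorylation of biotinylated GST-cJun 1-79 at Ser73 with 10 µM ATP; % is set by controls: 0 for no effect and ±100 for the full control effect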
Summary of the method: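 JNK3 came from HepG2 lysates pre-activated with IL-1beta and TNF-alpha and phosphorylated biotinylated GST-cJun (1-79) at 10 uM ATP, pH 7.6, room temperature. Compounds were titrated. AlphaScreen signal used anti-phospho-cJun (Ser73) antibody.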

[7] = target: 3',5'-cyclic-AMP phosphodiesterase 4B (Homo sapiens) (UniProt Q07343); test: qHTS Assay for Inhibitors of PDE-IV (AID 607; active = well fitted activation curve with a large enough effect in the main read-out, with a control signal flat, not every such curve was filed as active; note: % of control where 0% means no effect); settings: HEK293 ACTOne CNG channel cells, membrane potential fluorescence; series mostly up to 22.9 µM
Chain of 3',5'-cyclic-AMP phosphodiesterase 4B (Homo sapiens) (Q07343 whole entry, looked up): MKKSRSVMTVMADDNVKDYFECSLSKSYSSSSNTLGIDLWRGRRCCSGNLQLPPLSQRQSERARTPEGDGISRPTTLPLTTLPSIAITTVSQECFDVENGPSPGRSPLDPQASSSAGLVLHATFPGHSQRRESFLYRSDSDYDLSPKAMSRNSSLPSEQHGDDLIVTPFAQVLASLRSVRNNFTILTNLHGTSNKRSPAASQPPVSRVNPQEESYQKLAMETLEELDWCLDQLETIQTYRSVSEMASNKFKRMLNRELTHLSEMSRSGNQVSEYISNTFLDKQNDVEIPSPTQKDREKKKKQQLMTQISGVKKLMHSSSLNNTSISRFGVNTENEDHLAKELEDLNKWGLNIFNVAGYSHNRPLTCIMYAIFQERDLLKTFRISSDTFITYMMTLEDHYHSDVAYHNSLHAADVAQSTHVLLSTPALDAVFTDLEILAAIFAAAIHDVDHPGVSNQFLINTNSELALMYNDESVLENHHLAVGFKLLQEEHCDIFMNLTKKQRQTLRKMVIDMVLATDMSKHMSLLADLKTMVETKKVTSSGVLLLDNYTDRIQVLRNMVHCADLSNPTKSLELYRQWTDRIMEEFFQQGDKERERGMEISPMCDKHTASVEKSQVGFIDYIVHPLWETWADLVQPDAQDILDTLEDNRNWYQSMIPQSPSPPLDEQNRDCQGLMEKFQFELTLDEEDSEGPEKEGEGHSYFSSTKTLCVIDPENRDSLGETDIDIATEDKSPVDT
Summary of the method: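 Live HEK293 cells with a modified cyclic nucleotide-gated (CNG) channel report intracellular cAMP via membrane-potential dye fluorescence (ex 535/em 590 nm). Endogenous PDE-IV was targeted. Compounds were tested at up to 22.9 uM final; RO 20-1724 100 uM served as control.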

[8] = target: Glucocorticoid receptor (Homo sapiens) (UniProt P04150); test: GR-EFC Redistribution (AID 451; calls by dose curve; note: potency is the fitted concentration of half-maximal effect); settings: CHO-K1 GR-EFC translocation, beta-gal luminescence, 2 h
Summary of the method: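 CHO-K1 cells stably expressing nuclear-localized β-gal enzyme acceptor and GR fused C-terminally to the enzyme donor fragment; ligand-driven nuclear translocation restores β-gal by complementation. Compounds titrated up to 46 uM final, 2 h at 37 °C; luminescence read.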

[9] = target: Cytochrome P450 3A4 (Homo sapiens) (UniProt P08684); test: qHTS Assay for Activators of Cytochrome P450 3A4 (AID 885; active = well fitted curve in the direction sought with a large enough effect; an effect the other way counts as inactive or inconclusive; note: nearly all actives have a fitted effect of over 65% in size); settings: recombinant CYP3A4, Luciferin-PPXE luminescence, 60 min; series mostly up to 57.1 µM
Chain of Cytochrome P450 3A4 (Homo sapiens) (P08684 whole entry, looked up): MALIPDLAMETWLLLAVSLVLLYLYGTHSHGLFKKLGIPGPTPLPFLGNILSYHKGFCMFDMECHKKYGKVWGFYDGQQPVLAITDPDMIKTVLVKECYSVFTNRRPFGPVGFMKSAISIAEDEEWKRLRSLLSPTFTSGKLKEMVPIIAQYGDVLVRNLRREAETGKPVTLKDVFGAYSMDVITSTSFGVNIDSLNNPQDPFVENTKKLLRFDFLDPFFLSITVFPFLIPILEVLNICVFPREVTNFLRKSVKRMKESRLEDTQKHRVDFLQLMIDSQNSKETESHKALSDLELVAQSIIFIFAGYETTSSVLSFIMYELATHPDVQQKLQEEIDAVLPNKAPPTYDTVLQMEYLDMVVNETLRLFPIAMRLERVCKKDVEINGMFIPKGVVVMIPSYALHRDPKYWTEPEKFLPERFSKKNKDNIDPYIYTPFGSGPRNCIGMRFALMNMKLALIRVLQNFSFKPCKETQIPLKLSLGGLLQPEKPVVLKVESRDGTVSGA
Summary of the method: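 Quantitative HTS format: compounds preincubated with 20nM human CYP3A4 and Luciferin-PPXE substrate at KM, reaction started by NADPH regeneration, stopped after 60 min, luciferase luminescence read 20 min later.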

[10] = target: Cytochrome P450 2D6 (Homo sapiens) (UniProt P10635); test: qHTS Assay for Inhibitors and Substrates of Cytochrome P450 2D6 (AID 891; active = well fitted curve in the direction sought with a large enough effect; an effect the other way counts as inactive or inconclusive; note: potency is the fitted concentration of half-maximal effect; nearly all actives have a fitted effect of over 60% in size); settings: recombinant CYP2D6, luciferin-ME EGE luminescence; series mostly up to 11.4 µM
Chain of Cytochrome P450 2D6 (Homo sapiens) (P10635 whole entry, looked up): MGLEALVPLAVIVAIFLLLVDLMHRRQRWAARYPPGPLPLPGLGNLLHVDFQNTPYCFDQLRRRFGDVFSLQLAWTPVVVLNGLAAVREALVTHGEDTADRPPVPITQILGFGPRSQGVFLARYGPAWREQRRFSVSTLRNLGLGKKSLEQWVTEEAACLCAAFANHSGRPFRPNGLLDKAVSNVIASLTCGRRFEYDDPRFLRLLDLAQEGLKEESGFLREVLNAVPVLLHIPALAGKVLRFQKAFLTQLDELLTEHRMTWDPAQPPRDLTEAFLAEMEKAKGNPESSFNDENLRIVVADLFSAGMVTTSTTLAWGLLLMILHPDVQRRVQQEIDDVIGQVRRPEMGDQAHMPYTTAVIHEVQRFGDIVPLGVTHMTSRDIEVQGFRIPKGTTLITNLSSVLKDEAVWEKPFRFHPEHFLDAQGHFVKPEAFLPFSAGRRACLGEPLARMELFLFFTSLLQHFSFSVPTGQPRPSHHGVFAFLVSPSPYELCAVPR
Summary of the method: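 Human CYP2D6 (5 nM) with 30 uM Luciferin-ME EGE (at Km) in 100 mM KPO4, compound preincubated 10 min, then NADPH regeneration system for 60 min at room temperature. Luciferin read by luminescence; normalized to 1.43 uM quinidine.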

O=S(=O)(NCCO)c1cc[c]([Sb](=[O])([OH])[OH])cc1
inactive: Potency [1] > 11.4 µM | activity change, negative = inhibition [2] -1.39% | activity change, negative = inhibition [3] 16.2% | activity, negative = inhibition [4] 6.67% | Potency [5] > 46 µM | activity change, negative = inhibition [6] 1.82% [at 11.4 µM] | outcome [7]

N[C@@H](Cc1c[nH]c2cc([N+](=O)[O-])ccc12)C(=O)O
inactive: Potency [1] > 11.4 µM | activity change, negative = inhibition [2] -8.44% | activity change, negative = inhibition [3] 5.87% | activity, negative = inhibition [4] 10.4% | Potency [8] > 9.22 µM | activity change, negative = inhibition [6] 4.66% [at 11.4 µM] | outcome [7]

O=P(O)(OP(=O)(O)c1ccccc1)c1ccccc1 (tested in a mixture with another compound)
inactive: Potency [1] > 11.4 µM | activity change, negative = inhibition [2] -8.54% | activity change, negative = inhibition [3] -3.07% | activity, negative = inhibition [4] 2.23% | Potency [5] > 46 µM | Potency [8] > 9.22 µM | activity change, negative = inhibition [6] 3.03% [at 11.4 µM] | outcome [7]

S=P(C1CCCCC1)(C1CCCCC1)[C@H](c1cccnc1)N1CCCC1
inactive: Potency [1] > 11.4 µM | activity change, negative = inhibition [2] 10.9% | activity change, negative = inhibition [3] 5.74% | activity, negative = inhibition [4] -1.57% | Potency [5] > 46 µM | activity change, negative = inhibition [6] 0.158% [at 11.4 µM] | outcome [7] | activity change, positive = activation [9] -61.4% [at 11.4 µM]

C[C@@H]1[C@H]2C=C[C@@H]1[C@@H](c1c3ccc(=O)c(O)c-3oc3c(O)c(O)ccc13)[C@@H]2C(=O)O
inactive: Potency [1] > 11.4 µM | activity change, negative = inhibition [2] -14.3% | activity change, negative = inhibition [3] 3.07% | Potency [5] > 46 µM | Potency [8] > 9.22 µM | outcome [7]

C[C@@](Br)(C(=O)O)[C@H](Br)C(=O)O
inactive: Potency [1] > 11.4 µM | activity change, negative = inhibition [2] 3.08% | activity change, negative = inhibition [3] 17.1% | activity, negative = inhibition [4] 8.31% | Potency [8] > 9.22 µM | activity change, negative = inhibition [6] 1.39% [at 11.4 µM] | outcome [7]

O=C(O)c1cccc([As]=[As]c2cccc(C(=O)O)c2)c1 (stereo unspecified)
inactive: Potency [1] > 11.4 µM | activity change, negative = inhibition [2] -0.316% | activity change, negative = inhibition [3] -6.47% | activity, negative = inhibition [4] 2.08% | Potency [5] > 46 µM | Potency [8] > 9.22 µM | activity change, negative = inhibition [6] -0.547% [at 11.4 µM] | outcome [7]

CCc1ccc(CCN2CCCCC2)nc1
active: Potency [10] 1.58 µM
inactive: Potency [1] > 11.4 µM | activity change, negative = inhibition [2] 15.5% | activity change, negative = inhibition [3] -21.3% | Potency [5] > 46 µM | Potency [8] > 9.22 µM | activity change, negative = inhibition [6] 1.06% [at 11.4 µM] | outcome [7]

C(=NCCN1CCOCC1)=NC1CCCCC1
inactive: Potency [1] > 11.4 µM | activity change, negative = inhibition [2] -1.14% | activity change, negative = inhibition [3] 12.1% | activity, negative = inhibition [4] 19.2% | activity change, negative = inhibition [6] 3.92% [at 11.4 µM] | outcome [7]

[N-]=[N+]=NCC(=O)c1c[nH]c(=O)[nH]c1=O
inactive: Potency [1] > 11.4 µM | activity change, negative = inhibition [2] 12.2% | activity change, negative = inhibition [3] 5.05% | activity, negative = inhibition [4] 1.86% | Potency [5] > 46 µM | activity change, negative = inhibition [6] 0.476% [at 11.4 µM] | outcome [7]

O=c1[nH]cnc2[nH]cc(CN3CCCCC3)c12
inactive: Potency [1] > 11.4 µM | activity change, negative = inhibition [2] 2.74% | activity change, negative = inhibition [3] 3.17% | activity, negative = inhibition [4] 0.346% | activity change, negative = inhibition [6] 0.447% [at 11.4 µM] | outcome [7]

CCOC(=O)c1ccc2[nH]c(-c3ccc(S(=O)(=O)F)cc3)cc(=O)c2c1
inactive: Potency [1] > 11.4 µM | activity change, negative = inhibition [2] -7.65% | activity, negative = inhibition [4] -0.749% | Potency [5] > 46 µM | Potency [8] > 9.22 µM | activity change, negative = inhibition [6] 3.3% [at 11.4 µM] | outcome [7]

Cc1ccc(O)cc1 (tested in a mixture with another compound)
inactive: Potency [1] > 11.4 µM | activity change, negative = inhibition [2] 3.77% | activity change, negative = inhibition [3] 9.05% | activity, negative = inhibition [4] -4.46% | Potency [8] > 9.22 µM | activity change, negative = inhibition [6] 1.19% [at 11.4 µM] | outcome [7]

CN(C)CCCNc1c2c(nc3ccc(Cl)cc13)CCCC2
inactive: Potency [1] > 11.4 µM | activity change, negative = inhibition [2] -1.02% | activity change, negative = inhibition [3] -26.1% | activity, negative = inhibition [4] 10% | Potency [5] > 46 µM | activity change, negative = inhibition [6] 3.7% [at 11.4 µM] | outcome [7]

Cc1ccc(S(=O)ON2CCC(C(=O)O)(c3ccccc3)CC2)cc1 (stereo unspecified)
inactive: Potency [1] > 11.4 µM | activity change, negative = inhibition [2] -1.29% | activity change, negative = inhibition [3] 5.73% | activity, negative = inhibition [4] 8.69% | Potency [5] > 46 µM | activity change, negative = inhibition [6] 5.44% [at 11.4 µM] | outcome [7]
